Measured values reported in PubChem BioAssay (NCI).
The panel holds about 83,000 compounds, 20% with a hit somewhere; the sample as a whole holds those more often.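 A percent growth of 40 corresponds to 60% growth inhibition; 0 means no net growth; -100 means all cells died. Active threshold: below 10.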 Values without a mark were called inactive. Activity calls are given as the source filed them.

Tests used:
Test in all cases: NCI-60 one-dose screen, 48 h (100 = growth as untreated, 0 = no growth, -100 = all killed)
Conditions in all cases: 10 µM
NCI-H23 lung = system: NCI-H23 lung
NCI-H226 lung = system: NCI-H226 lung
NCI-H322M lung = system: NCI-H322M lung
HOP-62 NSCLC = system: HOP-62 NSCLC
NCI-H460 lung = system: NCI-H460 lung
NCI-H522 lung = system: NCI-H522 lung
A549/ATCC NSCLC = system: A549/ATCC NSCLC
786-0 renal = system: 786-0 renal
COLO 205 colon = system: COLO 205 colon
DU-145 prostate = system: DU-145 prostate
K-562 leukemia = system: K-562 leukemia
MALME-3M melanoma = system: MALME-3M melanoma
MDA-MB-231 breast = system: MDA-MB-231 breast
RXF 393 renal = system: RXF 393 renal
SF-268 CNS = system: SF-268 CNS
SF-295 CNS = system: SF-295 CNS
SF-539 CNS = system: SF-539 CNS
UACC-257 melanoma = system: UACC-257 melanoma
M14 melanoma = system: M14 melanoma
HCT-15 colon = system: HCT-15 colon

| Structure (SMILES) | growth (NCI-H23 lung) | growth (NCI-H226 lung) | growth (NCI-H322M lung) | growth (HOP-62 NSCLC) | growth (NCI-H460 lung) | growth (NCI-H522 lung) | growth (A549/ATCC NSCLC) | growth (786-0 renal) | growth (COLO 205 colon) | growth (DU-145 prostate) | growth (K-562 leukemia) | growth (MALME-3M melanoma) | growth (MDA-MB-231 breast) | growth (RXF 393 renal) | growth (SF-268 CNS) | growth (SF-295 CNS) | growth (SF-539 CNS) | growth (UACC-257 melanoma) | growth (M14 melanoma) | growth (HCT-15 colon) |
| --- | --- | --- | --- | --- | --- | --- | --- | --- | --- | --- | --- | --- | --- | --- | --- | --- | --- | --- | --- | --- |
| CC1=C(N2CCOCC2)C(N2CCOCC2)=C(C)C(=O)C1=O | 103% | 98.2% | 114% | 93.6% | 104% | 99.1% | 102% | 102% | 103% | 108% | 93% | 101% | 115% | 101% | 93.3% | 97.2% | 103% | 91.5% | 103% | – |
| CC(C)C[C@H](NC(=O)[C@H](Cc1cccc2ccccc12)NS(=O)(=O)c1cccc2cccnc12)B(O)O | -52.9% (active) | -66.6% (active) | -9.95% (active) | -72.3% (active) | -53.2% (active) | -56.4% (active) | 5.39% (active) | -19.4% (active) | -36.5% (active) | -20.7% (active) | -17.7% (active) | -76.9% (active) | -4.94% (active) | 15.9% | 0.092% (active) | -70.5% (active) | -34.1% (active) | 15.4% | -47.4% (active) | -65.8% (active) |
| COc1ccc(/C=C/C(C)=N/OCC(=O)O)cc1 | 103% | 99.6% | 106% | 105% | 108% | 92.8% | 102% | 98.1% | 98.9% | 104% | 99.9% | 96.7% | 120% | 101% | 107% | 100% | 101% | 112% | 100% | – |
| c1ccc(CNc2ncnc3scc(-c4cccs4)c23)nc1 | 53.5% | 68.1% | 86.3% | 65% | 77.4% | 60.4% | 56.6% | 79.6% | 89.7% | 92.1% | 42.7% | 89.5% | 59.9% | 73.6% | 79.7% | 41.2% | 72.7% | 46.1% | 70.7% | – |
| Cc1c(Cl)cccc1NC(=O)c1sc2nc3c(cc2c1N)C(=O)CCC3 | 16.4% | 55.8% | 27.8% | 34% | 4.71% (active) | -28.4% (active) | 16.7% | 37.7% | -30% (active) | -17.7% (active) | 7.09% (active) | 40.1% | 12.6% | -16.4% (active) | 37.4% | -8.15% (active) | -40.7% (active) | 48.1% | 3.72% (active) | 21% |
| COc1ccc(OC)c2c1C(=O)CC2C (stereo unspecified) | 102% | 101% | 96.5% | 101% | 104% | 110% | 103% | 108% | 106% | 107% | 116% | 87% | 100% | 98.3% | 94.2% | 98% | 101% | 107% | 112% | – |
| CS(=O)(=O)Nc1cccc(-c2cc(-c3ccccc3Cl)c(C#N)c(N)n2)c1 | 38.7% | 53.4% | 51.8% | 45.8% | 5.56% (active) | -7.33% (active) | 29.4% | 46.7% | -0.179% (active) | 8.95% (active) | 14.1% | 24.8% | 49.1% | 6.08% (active) | 49.2% | 7.3% (active) | -14.4% (active) | 74.3% | 23.4% | 30.1% |
| ClCC#CCSc1ncnc2c1ncn2CC#CCCl | -6.61% (active) | -13.6% (active) | 15.3% | -58.4% (active) | 1.04% (active) | -56% (active) | 46.5% | 13.3% | 54.4% | -20.9% (active) | 17.5% | -46.3% (active) | 20.2% | -65.9% (active) | -22.4% (active) | 8.11% (active) | 26% | 55% | 2.78% (active) | 30.1% |
| CC(=O)C1CCC2C3CC(F)C4=CC(=O)CCC4(C)C3C(O)CC12C (stereo unspecified) | 104% | 85.9% | 90.9% | 93% | 103% | 85.8% | 82.3% | 96.3% | 104% | 110% | 86.1% | 86.6% | 98.8% | 118% | 106% | 97.8% | 101% | 98.6% | 93.6% | 108% |
| O=[N+]([O-])c1ccc(Oc2cc(Cl)c(Cl)cc2Cl)c(C(F)(F)F)c1 | 111% | 94.6% | 98.1% | 95.3% | 97.7% | 87.1% | 91.1% | 107% | 122% | 104% | 93.8% | 107% | 96.4% | 96.4% | 101% | 91.7% | 95.3% | 100% | 101% | 92.2% |
| Cc1nc2ccccc2c(N)c1-c1cc(C)c2c(C)nc3ccccc3c2n1 | 44.8% | 98.8% | 10.7% | 58.4% | -75.8% (active) | 68.6% | -75.4% (active) | -89.2% (active) | -91% (active) | -82.4% (active) | -36.1% (active) | 95.3% | -80.2% (active) | -80.3% (active) | -67.5% (active) | 85.2% | -71.9% (active) | 105% | 39.3% | -90% (active) |
| COc1ccc(/C=C2/CN(C(=O)c3ccc(C)cc3)C/C(=C\c3ccc(OC)cc3)C2=O)cc1 | 87.6% | 82.1% | 90.2% | 89.7% | 105% | 69.1% | 87.9% | 99.9% | 97.6% | 93.5% | 23.7% | 91.4% | 87.1% | 92.3% | 87.4% | 85.2% | 102% | 98.1% | 69.4% | 91.3% |
| COc1ccc(-c2nn(-c3cccc(NC(=O)Nc4cc(C(F)(F)F)cc(C(F)(F)F)c4)c3)cc2-c2ccncc2)cc1Cl | 5.1% (active) | 24.2% | 4.66% (active) | 3.91% (active) | -3.36% (active) | -30% (active) | 0.691% (active) | -12.8% (active) | -88.9% (active) | 17.6% | 7.03% (active) | -19.9% (active) | -63% (active) | -12.6% (active) | 9.51% (active) | -1.97% (active) | -42.9% (active) | -31% (active) | -34.1% (active) | 12.1% |
| c1ccc(CSc2nnc3c4c5c(sc4nc(-c4cccnc4)n23)CCCCCC5)cc1 | 54.7% | 67.1% | 99.7% | 91.3% | 19.3% | 6.26% (active) | 36.8% | 73.6% | 20.5% | 56.4% | 21.7% | 16.2% | 71.4% | 83.3% | 57% | 45.1% | 79.7% | 35% | 45% | 94.2% |
| COc1cc2cc3c(nc2cc1OC)CCN3Cc1ccc(NC(=O)Nc2cc(C(F)(F)F)cc(C(F)(F)F)c2)cc1 | 77.9% | 92.6% | 72.5% | 97.5% | 63.3% | 51.8% | 52.1% | 81.4% | 90% | 94.7% | 49.8% | 92.1% | 57.4% | 82.5% | 78.6% | 69.6% | 86.8% | 89% | 77.4% | 76.1% |
